# Bioassay records deposited in PubChem by Johns Hopkins Ion Channel Center.
# Sampled rows, rich in hits. Any-hit rate of the full collection: about 1.6%.
# KCNQ2 pot – enhances the rat KCNQ2 potassium channel | O88943 | CHO-K1 KCNQ2, FluxOR thallium flux fluorescence; active compounds read high | B-score at 10 µM | 0.54% of 310,000 active | AID 2239;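 active means fluorescence ratio B-score at least 3 SD of library B-scores, with initial fluorescence B-score within 3 of them, cut at about 5.3 in these data; same plate scores as AID 2156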;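 further: B-score of peak minus minimum over baseline fluorescence ratio after K+ and Tl+ stimulus; positive B-score means potentiation of KCNQ2 with more thallium influx and brighter signal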
# KCNQ2 block – KCNQ2 (rat) channel inhibition; O88943; CHO-K1 KCNQ2, FluxOR thallium flux, 20 min; active compounds read low; B-score at 10 µM; 1.1% of 310,000 active; AID 2156;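 active means fluorescence ratio B-score at most minus 3 library SDs, with starting brightness B-score within 2 library SDs, cut at about -5.5 in these data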
# KCNQ2 inh conf – confirmation of rat KCNQ2 potassium channel inhibitors; shares compounds with KCNQ2 block; KCNQ2-expressing cells, thallium flux, inhibition; active compounds read low; activity change, negative = inhibition, % at 10 µM; 57% of 1,000 active; AID 493025;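 further: 0% = vehicle wells and values are ratio percent relative to vehicle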
# KCNQ1 spec – selectivity of KCNQ2 inhibitors against human KCNQ1; shares compounds with KCNQ2 block; KCNQ1-expressing cells, FluxOR thallium flux fluorescence; active compounds read low; activity change, negative = inhibition, % at 10 µM; 15% of 1,000 active;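 active means activity change at least 3 SD of negative controls below their mean in both duplicate wells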;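 further: CHO cells stably transfected with KCNQ1 and depolarized by potassium stimulus; peak minus minimum fluorescence over baseline after thallium addition; 0% = vehicle negative control and -100% = blank without thallium stimulus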
# Target sequence (P51787 whole entry, looked up): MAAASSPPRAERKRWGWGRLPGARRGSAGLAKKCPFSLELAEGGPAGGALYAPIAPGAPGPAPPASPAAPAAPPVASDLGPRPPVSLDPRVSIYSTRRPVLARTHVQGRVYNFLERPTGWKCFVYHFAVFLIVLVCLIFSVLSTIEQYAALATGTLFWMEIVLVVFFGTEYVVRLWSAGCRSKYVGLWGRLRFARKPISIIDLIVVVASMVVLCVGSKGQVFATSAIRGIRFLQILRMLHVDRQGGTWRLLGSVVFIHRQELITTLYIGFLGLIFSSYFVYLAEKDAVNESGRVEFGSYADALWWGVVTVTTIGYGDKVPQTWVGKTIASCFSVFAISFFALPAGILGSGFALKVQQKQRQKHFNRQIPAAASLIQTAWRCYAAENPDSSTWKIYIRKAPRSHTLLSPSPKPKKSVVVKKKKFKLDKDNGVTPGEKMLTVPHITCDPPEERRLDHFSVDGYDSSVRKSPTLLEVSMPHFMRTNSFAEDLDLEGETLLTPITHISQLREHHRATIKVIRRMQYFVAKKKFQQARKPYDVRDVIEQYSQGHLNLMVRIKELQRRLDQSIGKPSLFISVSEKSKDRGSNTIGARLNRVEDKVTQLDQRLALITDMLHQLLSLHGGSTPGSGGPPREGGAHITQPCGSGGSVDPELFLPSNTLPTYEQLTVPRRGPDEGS
# CHO Tl ctr – KCNQ2 inhibitor counter-screen hit in parental CHO cells; thallium flux counter-screen; active compounds read low; activity change, % at 10 µM; 14% of 1,000 active; AID 493029; shares compounds with KCNQ2 block;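 further: 0% = vehicle negative controls with stimulus buffer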
# KCNQ2 inh confirm – confirmation of rat KCNQ2 potassium channel inhibitors; calls only at 10 µM; AID 588531; 49% of 550 active; KCNQ2-expressing cells, automated patch clamp current; shares compounds with KCNQ2 block
# Numbers without * were called inactive; i = inactive; . = no result given; + = active, no number. Unless noted, how the calls were made is not given here.
SMILES,KCNQ2 pot,KCNQ2 block,KCNQ2 inh conf,KCNQ1 spec,CHO Tl ctr,others
C=CCn1c(=O)c(C(=O)NC(C)c2ccccc2)c(O)c2ccccc21 (centres undefined),-8.16,-8.16*,-29.5%*,i,i,KCNQ2 inh confirm=i
COc1ccc(CCNC(=O)c2ccccc2N(C)S(=O)(=O)c2ccccc2)cc1,0.14,i,.,.,.,
O=C(NC1(O)C(=O)c2ccccc2C1=O)c1ccc(C(F)(F)F)cc1,.,i,.,.,.,
CCC1CCCCN1CCCNC(=O)c1ccc2c(c1)N(Cc1c(F)cccc1Cl)C(=O)CS2 (centres undefined),.,i,.,.,.,
CCOc1ccc(CCNC(=O)c2c(C)nn(-c3ccccc3)c2Cl)cc1OCC,0.5,i,.,.,.,
CCOC(=O)c1cc2c(=O)c3cc(C)ccc3oc2nc1C,1.46,i,.,.,.,
O=C(NC1c2ccccc2-c2ccccc21)N1CCOCC1,-6.95,-6.95*,-28.5%*,i,i,KCNQ2 inh confirm=+
COc1ccccc1NC(=O)CC(=O)c1cccc([N+](=O)[O-])c1,0.17,i,.,.,.,
Cc1nc2ccccc2n1S(=O)(=O)c1ccc(S(=O)(=O)N2CCCCCC2)cc1,.,i,.,.,.,
NNC(=O)c1cccc(O)c1,.,i,.,.,.,
CC(OC(=O)CN1C(=O)C2C3C=CC(C4CC34)C2C1=O)C(=O)c1ccccc1 (centres undefined),0.13,i,.,.,.,
CC(NC(=O)COc1ccccc1-c1ccccc1)c1ccccc1 (centres undefined),-6.93,-6.93*,-34.5%*,-30.5%*,-23.5%*,KCNQ2 inh confirm=+
COc1cccc(C2C(C(=O)Nc3ccc(C)cc3C)=C(C)Nc3ncnn32)c1OC (centres undefined),-11.7,-11.7*,i,i,i,
COc1ccc(CN2CCNC(=O)C2CC(=O)N2CCCN(C(C)=O)CC2)c(OC)c1 (centres undefined),.,i,.,.,.,
Cc1cc(S(=O)(=O)N2CCCOC2CNC(=O)C(=O)NCCCN2CCOCC2)ccc1F (centres undefined),.,i,.,.,.,
CCOC(=O)N1CCN(CCC(=O)c2ccc(Br)cc2)CC1,-7.14,-7.14*,i,i,i,
COc1ccccc1OCC(=O)NN=C(Cc1ccccc1)Cc1ccccc1,-6.72,-6.72*,-31.5%*,i,i,KCNQ2 inh confirm=+
O=C(N=C1SC2CS(=O)(=O)CC2N1Cc1ccc(F)cc1)C1CCCO1 (centres undefined),0.49,i,.,.,.,
COc1ccccc1-c1cc(C(F)(F)F)nc(N2CCCCC2)n1,-9.68,-9.68*,i,i,i,
Cc1cc(C)c2[nH]c(=O)c(C(c3nnnn3CC3CCCO3)N3CCC(C)CC3)cc2c1 (centres undefined),.,i,.,.,.,
O=C(COc1ccccc1)N(Cc1ccco1)c1ccc(O)cc1,.,i,.,.,.,
CCN(CC)CCCNC1CCS(=O)(=O)C1 (centres undefined),-6.71,-6.71*,i,i,i,
Cc1ccc(N(C(=O)c2csnn2)C(C(=O)NC2CCCCC2)c2ccncc2)c(C)c1 (centres undefined),0.36,i,.,.,.,
CCn1c(N2CCN(S(=O)(=O)c3ccccc3C(F)(F)F)CC2)nc2ccccc21,.,i,.,.,.,
Cc1c(C(=O)N(C)Cc2ccccc2)oc2c(Cl)cccc12,.,i,.,.,.,
SMILES,KCNQ2 pot,KCNQ2 block,KCNQ2 inh conf,KCNQ1 spec,CHO Tl ctr,others
Cc1ccc2nc(-c3ccccn3)cc(C(=O)N3CCN(c4ncccn4)CC3)c2c1,0.46,i,.,.,.,
COc1ccc(-c2cc(C(=O)N3CC(C)CC(C)C3)c3ccccc3n2)cc1OC (centres undefined),-10.6,-10.6*,-31.0%*,i,i,KCNQ2 inh confirm=+
Cc1ccc(S(=O)(=O)NCc2ccccc2)cc1C(=O)NC1CCC(C)CC1 (centres undefined),.,i,.,.,.,
Cc1ccccc1NC1=C(C(=O)c2ccccc2)N(C)S(=O)(=O)c2ccccc21,-8.11,-8.11*,-29.0%*,i,i,KCNQ2 inh confirm=+
Cc1ccc(S(=O)(=O)N2CCC(=O)N(C(COCc3ccc(Cl)c(Cl)c3)Cc3ccccc3)CC2)cc1 (centres undefined),.,i,.,.,.,
NC(=O)CSCc1cccc(Br)c1,.,i,.,.,.,
O=C(OCC(=O)N(Cc1ccccc1)Cc1ccccc1)c1ccccc1NCCO,-7.54,-7.54*,-33.5%*,i,i,KCNQ2 inh confirm=+
C=CCn1c(CSCc2ccc(C)cc2)nnc1SCC(=O)NCc1ccccc1,-8.42,-8.42*,-22.0%*,i,i,KCNQ2 inh confirm=+
O=C(CSc1nnc(-c2ccco2)n1Cc1ccccc1)OC1CCCCC1,-9.37,-9.37*,-34.5%*,i,i,KCNQ2 inh confirm=+
CCN(C(=O)c1ccco1)c1nnc(-c2cccnc2)s1,1.56,i,.,.,.,
CCn1c(COc2cccc3ccccc23)nnc1SCC(=O)OC1CCCCC1,-8.55,-8.55*,i,i,i,
O=C1CCC([N+](=O)[O-])C(c2ccccc2C(F)(F)F)N1 (centres undefined),.,i,.,.,.,
NC(=O)COC(=O)C1CSC2(c3ccc(F)cc3)CCC(=O)N12 (centres undefined),.,i,.,.,.,
Cc1ccc(S(=O)(=O)/N=C/c2cc(Br)ccc2O)cc1,4.31,i,.,.,.,
Cc1ccc(C(C(=O)NCc2ccc(F)cc2)N(C(=O)c2csnn2)C2CC2)o1 (centres undefined),-8.72,-8.72*,-20.5%*,i,i,KCNQ2 inh confirm=+
CC1CCN(CC(=O)N2c3ccccc3CC2C)CC1 (centres undefined),0.66,i,.,.,.,
Clc1ccc(Cl)c(OCCN2CCCC2)c1,0.12,i,.,.,.,
Nc1nc(SCC(=O)N2CCCCC2)[nH]c(=O)c1NC(=O)c1ccccc1F,.,i,.,.,.,
CCOC(=O)CSc1[nH]c2cc(OC)ccc2c1[N+](=O)[O-],0.03,i,.,.,.,
COc1c(C)cc(C(=O)C2CCCN(C(=O)c3cc(C4CC4)[nH]n3)C2)cc1C (centres undefined),0.19,i,.,.,.,
O=C1CCCN1CC(O)CS(=O)(=O)Cc1ccccc1Cl (centres undefined),0.98,i,.,.,.,
Nn1c(SCC(=O)Nc2cc(S(=O)(=O)N3CCOCC3)ccc2Cl)nnc1-c1cccnc1,0.53,i,.,.,.,
CCCCS(=O)(=O)N1CCCC(C(=O)NCC2CCCO2)C1 (centres undefined),.,i,.,.,.,
CN(CC(=O)Nc1ccc([N+](=O)[O-])cc1Br)Cc1c(F)cccc1Cl,-11.2,-11.2*,i,i,i,
O=C1C([N+](=O)[O-])=C(O)c2cccc3cccc1c23,.,i,.,.,.,
SMILES,KCNQ2 pot,KCNQ2 block,KCNQ2 inh conf,KCNQ1 spec,CHO Tl ctr,others
O=C(COc1ccc(F)cc1Cl)Nc1ccccc1C(=O)N1CCCCC1,-8.63,-8.63*,-21.5%*,i,i,KCNQ2 inh confirm=+
COc1cccc(C(C[N+](=O)[O-])c2c(C)[nH]n(-c3ccccc3)c2=O)c1 (centres undefined),-11.6,-11.6*,i,i,i,
CC(C)(C)C(=O)CSc1ncccn1,.,i,.,.,.,
O=C(COc1coc(CN2CCc3ccccc32)cc1=O)Nc1cccc(F)c1,0.15,i,.,.,.,
CN(C)CCCNC(=O)/C(=C\c1ccc(-c2ccc(Br)cc2)o1)NC(=O)c1ccccc1,.,i,.,.,.,
CC(C)c1ccc(COc2ccc(C(=O)N3CCOCC3)cc2)cc1,.,i,.,.,.,
N#Cc1ccccc1N=C1CCCN1Cc1ccccc1,.,i,.,.,.,
